Results on eight molecules are retold here after PubChem BioAssay (NCI).

Some test systems named below: HCT-15 colon; HT29 colon; SNB-75 CNS; U251 CNS; PC-3 prostate; SK-MEL-5 melanoma; UACC-62 melanoma; LOX IMVI melanoma; SK-MEL-28 melanoma; SK-MEL-2 melanoma; EKVX NSCLC; SN12C renal; UO-31 renal; TK-10 renal; ACHN renal; CAKI-1 renal; A498 renal; CCRF-CEM leukemia; MOLT-4 leukemia.
Holding throughout (assay): NCI-60 one-dose screen, 48 h (100 = growth as untreated, 0 = no growth, -100 = all killed)
What all share (conditions): 10 µM unless noted

Compounds without any hit were thinned out: in the full panel of roughly 83,000, 20% have a hit.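 Interpretation: 100, growth as untreated; towards 0, rising growth inhibition; 0, no net growth; 0 to -100, cell death. Compounds scoring below 10 were considered active.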 Unmarked numbers belong to inactive results. Calls of active or inactive are those of the source.

Turning to `COc1ccc(Cl)cc1Nc1nc(C(F)(F)F)ccc1C(=O)N/N=C/c1cccnc1`, the growth in the assay on HCT-15 colon was 29.1%; in the assay with HT29 colon, 49.6%; in the assay on SNB-75 CNS it was 67.1%; with U251 CNS, 40.4%; in the assay on PC-3 prostate, 43.7%; in the assay on SK-MEL-5 melanoma, 22.2%. The growth is 50.9% with UACC-62 melanoma; 36.3% in the assay with LOX IMVI melanoma; 59.9% in the assay with SK-MEL-28 melanoma; 39% with SK-MEL-2 melanoma; 48.5% in the assay with EKVX NSCLC; 62.7% with SN12C renal. In addition, the growth with UO-31 renal was 41.5%; in the assay with TK-10 renal, 49%; in the assay with ACHN renal it was 36.7%; with CAKI-1 renal, 43.2%; in the assay with A498 renal, 40.8%; in the assay with CCRF-CEM leukemia, 13%. In addition, in the assay on MOLT-4 leukemia, the growth was 2% (active).

For the molecule `CC1CN(Cc2ccco2)C(=S)N(c2ccccc2)C1=O` (configuration not stated), the growth in the assay on HCT-15 colon is 98.2%; in the assay with HT29 colon, 93.4%; with SNB-75 CNS it was 62.2%; in the assay with U251 CNS, 93.4%; in the assay on PC-3 prostate, 86.5%; in the assay with SK-MEL-5 melanoma, 100%. In addition, the growth with UACC-62 melanoma is 93.2%; in the assay on LOX IMVI melanoma it was 94.1%; in the assay with SK-MEL-28 melanoma it was 102%; in the assay on SK-MEL-2 melanoma, 108%; in the assay with EKVX NSCLC, 84.2%; in the assay on SN12C renal, 92%. Besides, the growth in the assay on UO-31 renal is 89.6%; with TK-10 renal it was 100%; in the assay on ACHN renal, 93.8%; in the assay with CAKI-1 renal, 60.4%; in the assay on A498 renal it was 100%; in the assay with CCRF-CEM leukemia, 83.7%. In addition, the growth in the assay on MOLT-4 leukemia is 122%.

Consider `Nc1nc(SCc2ccccc2)c2ncn(C3CCCC3)c2n1`, for which the growth in the assay on HCT-15 colon was -58.9% (active); in the assay on HT29 colon, 114%; in the assay with SNB-75 CNS, 126%; in the assay with U251 CNS, -25.9% (active); in the assay with PC-3 prostate, 83.2%; in the assay with SK-MEL-5 melanoma it was 94%. Moreover, the growth with UACC-62 melanoma is 81.4%; in the assay on LOX IMVI melanoma, 3.63% (active); with SK-MEL-28 melanoma, 141%; in the assay with SK-MEL-2 melanoma, 94.6%; in the assay with EKVX NSCLC, 99.6%; in the assay with SN12C renal, 107%. The growth with UO-31 renal is 89.9%; in the assay with TK-10 renal it was 125%; in the assay on ACHN renal, -81.5% (active); with CAKI-1 renal, 102%; with A498 renal it was 102%; with CCRF-CEM leukemia it was 96.3%. In addition, in the assay on MOLT-4 leukemia, the growth was 113%.

For the molecule `Cn1c2ccccc2c2c3c(c4c5ccccc5n(CCCCCC#N)c4c21)C(=O)N(O)C3=O`, the growth was 13.9% in the assay on HCT-15 colon; 4.37% (active) with HT29 colon; 17.2% in the assay with SNB-75 CNS; 12.8% in the assay with U251 CNS; 24.3% with PC-3 prostate; -80.3% (active) in the assay on SK-MEL-5 melanoma. In addition, the growth was -18.5% (active) in the assay on UACC-62 melanoma; -66.7% (active) with LOX IMVI melanoma; 6.74% (active) in the assay with SK-MEL-28 melanoma; 34.5% with SK-MEL-2 melanoma; 88.2% in the assay on EKVX NSCLC; 10.8% in the assay on SN12C renal. The growth is 2.03% (active) with UO-31 renal; 42.1% in the assay with TK-10 renal; -0.622% (active) with ACHN renal; -32.3% (active) with CAKI-1 renal; -32% (active) with A498 renal; 3.22% (active) in the assay on CCRF-CEM leukemia. Further, the growth in the assay on MOLT-4 leukemia is 1.13% (active).

On to `O=C1Nc2c(ccc(Cl)c2Cl)/C1=C/c1cc(Br)c(O)c(Br)c1`, for which the growth with HCT-15 colon is 52.4%; in the assay with HT29 colon, 56.6%; in the assay with SNB-75 CNS, 70.2%; in the assay on U251 CNS it was 66.2%; in the assay with PC-3 prostate it was 59.4%; in the assay on SK-MEL-5 melanoma, 23.2%. Also, the growth in the assay on UACC-62 melanoma is 26.1%; in the assay with LOX IMVI melanoma it was 59.6%; in the assay on SK-MEL-28 melanoma, 58.3%; in the assay with SK-MEL-2 melanoma, 73.2%; in the assay on EKVX NSCLC it was 47.3%; in the assay with SN12C renal, 80.2%. For the same molecule, the growth is 60.4% in the assay with UO-31 renal; 96.7% in the assay on TK-10 renal; 70.8% in the assay on ACHN renal; 46.8% in the assay with CAKI-1 renal; 48.9% in the assay on A498 renal; 69% in the assay on CCRF-CEM leukemia. Further, the growth in the assay on MOLT-4 leukemia was 63.8%.

Take `Oc1ccccc1N=Cc1c(O)ccc2ccccc12`: the growth is 77.8% in the assay with HCT-15 colon; 82.9% with HT29 colon; 69.8% in the assay on SNB-75 CNS; 83.3% with U251 CNS; 61.3% with PC-3 prostate; 77.3% in the assay with SK-MEL-5 melanoma. In addition, the growth in the assay on UACC-62 melanoma was 63.8%; with LOX IMVI melanoma it was 61.7%; in the assay on SK-MEL-28 melanoma, 113%; in the assay with SK-MEL-2 melanoma, 62.4%; in the assay on EKVX NSCLC, 63.2%; in the assay with SN12C renal, 65.3%. Also, the growth in the assay on UO-31 renal was 57%; in the assay on TK-10 renal, 119%; in the assay on ACHN renal it was 59.3%; in the assay on CAKI-1 renal it was 47.6%; in the assay on A498 renal, 64.8%; in the assay with CCRF-CEM leukemia it was 32.5%. Further, the growth in the assay on MOLT-4 leukemia was 37.1%.

With `CCCCCCCCCCCCCC1=NCCN1CCO`, the growth in the assay on HCT-15 colon was 47.2%; in the assay with HT29 colon, 10.1%; with SNB-75 CNS it was 150%; with U251 CNS, 50.8%; with PC-3 prostate it was 31.6%; in the assay with SK-MEL-5 melanoma, 81.8%. The growth is 93.5% with UACC-62 melanoma; -52.8% (active) with LOX IMVI melanoma; 115% in the assay with SK-MEL-28 melanoma; 114% with SK-MEL-2 melanoma; 112% in the assay with EKVX NSCLC; 69.2% in the assay on SN12C renal. Moreover, the growth was 54.5% in the assay with UO-31 renal; 123% in the assay on TK-10 renal; 78.1% in the assay on ACHN renal; 90.7% in the assay with CAKI-1 renal; 108% with A498 renal; 7.19% (active) with CCRF-CEM leukemia. In addition, the growth in the assay with MOLT-4 leukemia is -1.68% (active).

On to `CC(C)n1cc2c(N)ncnc2n1`, for which the growth in the assay with HCT-15 colon was 106%; in the assay on HT29 colon it was 101%; with SNB-75 CNS, 81.6%; in the assay on U251 CNS it was 106%; in the assay on PC-3 prostate it was 106%; with SK-MEL-5 melanoma, 108%. The growth in the assay on UACC-62 melanoma was 92.9%; in the assay with LOX IMVI melanoma, 108%; in the assay with SK-MEL-28 melanoma, 152%; with SK-MEL-2 melanoma it was 89.5%; in the assay with EKVX NSCLC, 88.1%; in the assay with SN12C renal it was 98.2%. Moreover, the growth with UO-31 renal is 90%; in the assay with TK-10 renal, 96.6%; in the assay on ACHN renal, 105%; with CAKI-1 renal it was 79.4%; in the assay with A498 renal it was 126%; in the assay with CCRF-CEM leukemia, 109%. The growth in the assay with MOLT-4 leukemia was 98.2%.
